Results published in PubChem BioAssay AID624414 (National Center for Advancing Translational Sciences (NCATS), 2012).
Hit rate of the full screen: of about 410,000 compounds, about 480 (0.12%) were called active. The full list was thinned out, with actives kept by preference. A number with no mark means an inactive call. Cut-off read from the data, not from the text of the source: active = activation above about 50%; inconclusive = mostly about 30% to 49%; inactive = weaker than that.
Note: 0% is about no effect.

The molecules below were run against Mucolipin-1 (Homo sapiens) (UniProt Q9GZU1) (assay: qHTS for Agonists of the Human Mucolipin Transient Receptor Potential 1 (TRPML1)). Conditions: TRPML1-expressing cells, Ca2+ dye fluorescence, FDSS; stronger effect = higher value.
Chain of Mucolipin-1 (Homo sapiens) (Q9GZU1 whole entry, looked up, the tested form may be a part): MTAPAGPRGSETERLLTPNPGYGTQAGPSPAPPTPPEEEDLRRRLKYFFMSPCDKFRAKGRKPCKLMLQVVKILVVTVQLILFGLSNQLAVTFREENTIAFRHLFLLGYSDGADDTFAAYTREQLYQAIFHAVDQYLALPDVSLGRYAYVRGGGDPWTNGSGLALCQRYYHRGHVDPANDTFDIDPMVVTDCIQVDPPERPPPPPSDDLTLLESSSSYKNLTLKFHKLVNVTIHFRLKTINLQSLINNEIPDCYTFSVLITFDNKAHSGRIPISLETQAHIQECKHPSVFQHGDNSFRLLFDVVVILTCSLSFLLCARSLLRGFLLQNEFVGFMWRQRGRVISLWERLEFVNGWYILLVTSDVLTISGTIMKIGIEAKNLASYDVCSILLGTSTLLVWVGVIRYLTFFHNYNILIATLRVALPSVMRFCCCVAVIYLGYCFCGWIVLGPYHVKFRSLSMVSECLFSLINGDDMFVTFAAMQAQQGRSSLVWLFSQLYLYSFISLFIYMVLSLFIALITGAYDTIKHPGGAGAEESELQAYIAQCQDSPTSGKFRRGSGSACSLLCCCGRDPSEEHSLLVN
From the text: Mutations of human Mucolipin transient receptor potential 1 (TRPML1) cause type IV mucolipidosis (ML4), a devastating neurodegenerative disease in young children. […] Currently, there is no treatment for ML4. […] Under physiological conditions, TRPMLs regulate membrane trafficking by transducing information about PI(3,5)P2 levels into changes in juxtaorganellar Ca2+, thereby triggering membrane fusion/fission events in the late endocytic pathways (endolysosomal trafficking). In addition, TRPML1 mediates release of Fe2+ from late endosomes and lysosomes, which is essential for cellular iron metabolism. Thus, impaired ion (Ca2+ and Fe2+) homeostasis underlies lysosomal dysfunction and ML4 phenotypes. In ML4 cells, the problem is twofold. First, defective Ca2+-dependent membrane trafficking due to TRPML1-deficiency causes accumulation of lipids and other bio-materials in the lysosome. The second strike comes from the lysosomal iron overload (due to impairment of TRPML1's Fe2+ conductivity), which converts the accumulated materials into the nondegradable (resistant to lysosomal degradation) lipofuscin (also called aging pigment) in the lysosome. Lipofuscin accumulation dramatically compromises the functions of lysosomes.
Niemann-Pick type C (NPC) disease is another lysosome storage disease (LSD) with severe neurodegeneration during the childhood. Currently, there is no cure for NPC. […] Thus, TRPML1 is likely to be an essential regulator of lysosome ion homeostasis. We specifically hypothesize that stimulating TRPML1's Fe2+/Ca2+ channel activity in the lysosome using synthetic agonists can alleviate neurodegeneration associated with ML4 or NPC.
To this end, a high throughput screen was developed in a miniaturized format to screen against the Molecular Libraries Small Molecule Repository (MLSMR) to find small molecules that act either as inhibitors or agonist against the TRPML1 channel.
NIH Chemical Genomics Center [NCGC]
NIH Molecular Libraries Probe Centers Network [MLPCN]
Assay Submitter (PI): Haoxing Xu, University of Michigan Ann Arbor
TRPML1-DL cells are dissociated from flasks, counted and, brought up to a density of 500,000 cells per mL of media containing a 1X Tet inducer. Using a Multidrop Combi, 3uL of this cell solution is dispensed to each well of a 1536 TC treated, black, clear bottom hi base plate for a final cell density of 1,500 cells per well. The assay plates are incubated overnight (approximately 16 hours) at 37 degrees C and 5% CO2. Using a Multidrop Combi, 2uL of ABD Ca8 no wash dye plus quencher is added to each well. The assay plates incubate at room temperature in the dark for 45-90 minutes. The assay plate is read on the FDSS using the following protocol: 10 second baseline read, 23nL of compounds and controls are added using 1536 pintool, agonist read for 110 seconds, 1 uL EC80 addition (4uM final 54-4 diluted in media), antagonist read for 110 seconds.
`C[N+]1(CC(=O)c2cccs2)CCOCC1` gave an activation of -0.317%. Molecule `O=C(COc1ccccc1C(=O)Nc1ccccc1)Nc1cccc(F)c1` has an activation of -0.0642%. `CCN(CC)CCCC(C)n1c2nc(=O)[nH]c(=O)c-2nc2cc(Cl)ccc21` (stereo not given) was tested, and the activation was 82.9% (active). For `c1ccc(Cn2nnc3c(N4CCCCC4)ncnc32)cc1`, the activation was -0.998%. `CC(C)(C)n1ncc2c(=O)n(Cc3ccc(C(=O)c4ccccc4)cc3)cnc21` was tested, and the activation was 2.07%. In the case of `Cn1nnnc1SCC(=O)N1CCN(C(c2ccccc2)c2ccccc2)CC1`, the activation is reported as 2%. With `O=C(CSc1ncc(-c2ccccc2)[nH]1)Nc1ccc(F)cc1F` the activation was 2.97%. For `COc1cccc(C(=O)c2sc3nc(-c4ccccc4)cc(C(F)(F)F)c3c2N)c1`, the activation was 98.2% (active). For `COc1ccccc1NC(=O)CSC1=Nc2ccccc2C2=NC(CC(=O)NCc3cccs3)C(=O)N12` (stereo not given), the activation was 3.51%. Work on `C=C1C=C(C)n2ncc(C(=O)Nc3ccccc3O)c2N1` yielded an activation of -0.539%. Work on `C=C1C=C(C(F)F)n2ncc(C(=O)NCCc3ccccc3OC)c2N1` yielded an activation of -1.28%. Molecule `Cc1cccc(N2CCN(C(=O)CCn3c(=O)c4cccn4c4cccnc43)CC2C)c1` (stereo not given) has an activation of 0.62%. Work on `CN(C)c1ccc(/C=C2\C=Cc3ccccc32)cc1Br` yielded an activation of 0.0951%. Molecule `O=C(Nc1cccc2cccnc12)C(F)(F)F` has an activation of 1.01%. Molecule `CCCN1CCC(=O)N(C(CSc2ccc(C)cc2)Cc2ccccc2)CC1` (stereo not given) has an activation of 1.24%. Work on `CC1CC(C)CN(c2oc(-c3ccc(OCc4ccc(Cl)cc4)cc3)nc2C#N)C1` (stereo not given) yielded an activation of -0.254%. For `CN(C)c1ccc(/C=C/C=C/c2ccnc3ccccc23)cc1`, the activation was 52.7% (active). Work on `COC(=O)C1=C(C(=O)OC)[C@@H]2N(Cc3ccccc3)c3ccccc3[C@@]23C[C@@H](C(=O)OC)N(S(=O)(=O)c2ccc(C(F)(F)F)cc2)C3=N1` yielded an activation of -0.417%. Work on `Cc1csc[n+]1CCC1CCCCC1` yielded an activation of 0.413%. In the case of `COC(=O)C1=C(c2ccccc2)c2ccccc2S(=O)(=O)N1CC(=O)Nc1ccccc1C(F)(F)F`, the activation is reported as 1.11%. In the case of `Nc1ncnc2nnsc12`, the activation is reported as 0.38%. `C(=Nc1ccc(/C=C/c2ccnc3ccccc23)cc1)c1cc2c3c(c1)CCCN3CCC2` showed an activation of 1.62%. With `O=C(Nc1ccc(Cl)cc1)c1cnn2c1NC(=C1CC1)C=C2C(F)F` the activation was -0.513%. `O=[N+]([O-])c1ccc(/C=C/c2ccc3cccnc3c2)cc1` showed an activation of -0.507%. Molecule `CCN1CCN(c2ccc(/C=C/c3ccnc4ccccc34)cc2)CC1` has an activation of 5.01%. `CCOC(=O)c1c(NC(=O)COc2cc(C)ccc2C(C)C)sc(C)c1C` was tested, and the activation was 1.35%. `Cc1cc2nc3c(=O)n(Cc4ccccc4)c(=O)[nH]c3nc2cc1N` was tested, and the activation was 94.8% (active). `COc1ccc(/C=C(/NC(=O)c2ccc(C)cc2)c2nc3ccccc3[nH]2)cc1OC` was tested, and the activation was 50.1% (active). Molecule `COc1ccc(-c2ccc(C3C4C=CCCC4(C)C(=O)N3Cc3ccccc3)c(F)c2)cc1OC` (stereo not given) has an activation of 0.474%. `N#Cc1ccc[n+](CC(=O)c2ccc(O)c(O)c2)c1` gave an activation of 6.5%. In the case of `Cc1ccc(CNC(=O)c2ccccc2CCc2ccccc2)cc1`, the activation is reported as 0.628%. Molecule `COc1ccc(CCNc2nc(-c3ccc(Cl)cc3)cc(C(F)(F)F)n2)cc1OC` has an activation of -0.222%. For `Cc1cccc(NC(=O)COC(=O)c2ccccc2OCc2cccc(Br)c2)c1`, the activation was -0.0809%. In the case of `CC(OC(=O)Cc1ccc(F)cc1)C(=O)N1CCc2ccccc21` (stereo not given), the activation is reported as 1.15%. In the case of `COc1ccccc1CN1CCC(CNC(=O)c2cnn(-c3cccc(Cl)c3)c2C2CCN(C(=O)OC(C)(C)C)CC2)CC1`, the activation is reported as 1.58%. With `CCOC1=C2[C@@H](CN(S(=O)(=O)c3ccc(C)cc3)[C@H]2c2ccccc2F)[C@H]2C(=O)N(Cc3ccccc3)C(=O)[C@H]2C1` the activation was 1.29%. With `COc1ccc(/C=C/c2ccccn2)cc1OC` the activation was -0.792%. `O=C(Nc1ccccc1)c1ccccc1OCc1ccccc1` showed an activation of 0.0539%. In the case of `CN(C)c1ccc(/C=C/c2sc3ccccc3[n+]2C)cc1`, the activation is reported as -0.317%. `CN(C)C1=C2C=CC=CC2/C(=C2/C=Cc3ccccc32)C=C1` (stereo not given) showed an activation of -0.475%. `Cc1cc(C)c(/C=C2\C(=O)Nc3ccccc32)[nH]1` was tested, and the activation was 92% (active). `OCC(O)C(O)C(O)C(O)C=Nc1ccc(/C=C/c2ccnc3ccccc23)cc1` (stereo not given) showed an activation of 6.02%. `COc1ccc(-c2nc(=N)sn2-c2ccccc2)cc1` gave an activation of 12.5%. `Cc1ccccc1NC(=O)Cn1c(=O)n(CC2CCC(C(=O)NCCc3ccccc3)CC2)c(=O)c2ccccc21` (stereo not given) gave an activation of 0.124%. `CCOC(=O)c1c(C)oc2ccc(N(C(=O)c3ccncc3)S(=O)(=O)c3ccc(CC)cc3)cc12` gave an activation of 0.815%.
